Bioassay records from PubChem.
SMN2 splice enh: increases expression of the SMN2 splice variant. Potency, µM (doses to about 46.1 µM), actives largely listed as activators. AID 1458. HEK293 SMN2-luciferase splicing reporter, luminescence, 30-36 h. 2.8% of 210,000 active; note: nearly all actives have a fitted effect of over 55% in size
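HEK293 cells carry an SMN2 […]–luciferase reporter in which exon 7 inclusion puts luciferase in frame. Cells were plated 10-12 h before compound addition, then incubated 30-36 h at 37C. ONE-Glo luminescence was read; sodium butyrate at 4.5 mM final served as control.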
Rab9 promoter act: activates the Rab9 promoter. Huh7 Rab9 promoter-luciferase reporter, luminescence, 24 h. Potency, µM (top dose mostly 9.22 µM), usual class: activators. 2.8% of 320,000 active; note: nearly all actives have a fitted effect of over 60% in size
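Luminescence from Amplite-detected luciferase (10 minutes, ambient) reports Rab9 promoter activation. Before that, stable Rab9-luciferase Huh7 cells (1500/well, reduced-serum OP-MEM I plus 10% FBS) were exposed to compound for 24 hours at 37C.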
NPC1 prom act: NPC1 promoter activation | Huh7 NPC1 promoter luciferase reporter, 24 h | Potency, µM (highest dose often 9.22 µM), usual class: activators | 2.4% of 320,000 active; note: nearly all actives have a fitted effect of over 60% in size
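Luciferase expression driven by the NPC1 promoter was measured in stably transfected Huh7 cells after a 24 h compound incubation, using a luciferase reagent and a luminescence read.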
ELG1 genotoxic: induces genotoxicity in HEK293T cells with luciferase-tagged ELG1. AID 504466. 1.3% of 330,000 active. HEK293T ELG1-luciferase reporter, luminescence, 16 h. Potency, µM (series often up to 46 µM), usual class: activators; note: nearly all actives have a fitted effect of over 60% in size
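Screening used a luciferase reporter fused to human ELG1 in HEK293T cells. Luminescence was read on a CCD plate imager after 16 hr exposure and 30 min ONE-Glo incubation.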
Luc counter: counter-screen: inhibitors of Kinase-Glo firefly luciferase | Q27757 | Kinase-Glo luciferase, ATP luminescence, 8 min | Potency, µM (top dose mostly 38.3 µM), most hits filed as inhibitors | 0.28% of 200,000 active | AID 1379; note: nearly all actives have a fitted effect of over 60% in size
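Compounds were added to a substrate mix at pH 7.2 (50 mM imidazole, 10 uM ATP, within the enzyme's linear range), followed by Kinase-Glo detection reagent; luminescence was measured after 8 minutes at ambient temperature.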
FLuc counter: counter-screen for miR-21 project: firefly luciferase inhibitors or activators. AID 588342. 6.9% of 360,000 active. Potency, µM (series often up to 57.5 µM), hits mostly inhibitors. purified FLuc, Km substrates, luminescence inhibition; note: nearly all actives have a fitted effect of over 55% in size
Target sequence (P08659 whole entry, looked up): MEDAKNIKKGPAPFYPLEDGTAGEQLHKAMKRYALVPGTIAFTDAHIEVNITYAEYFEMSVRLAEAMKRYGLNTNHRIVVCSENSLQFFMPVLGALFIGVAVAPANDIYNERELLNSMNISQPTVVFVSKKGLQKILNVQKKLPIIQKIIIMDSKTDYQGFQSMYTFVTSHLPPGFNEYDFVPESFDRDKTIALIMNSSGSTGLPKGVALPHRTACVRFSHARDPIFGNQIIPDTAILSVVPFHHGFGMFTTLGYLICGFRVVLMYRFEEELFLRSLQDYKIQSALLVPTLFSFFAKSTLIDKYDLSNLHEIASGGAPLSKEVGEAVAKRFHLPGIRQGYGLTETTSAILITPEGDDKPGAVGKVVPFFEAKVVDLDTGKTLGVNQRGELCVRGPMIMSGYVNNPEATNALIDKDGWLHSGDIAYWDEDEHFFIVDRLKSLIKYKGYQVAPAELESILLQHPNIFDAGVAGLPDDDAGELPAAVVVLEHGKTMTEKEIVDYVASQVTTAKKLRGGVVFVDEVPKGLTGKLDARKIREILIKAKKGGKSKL
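Biochemical qHTS of compounds, final roughly 60 µM downward over six points, against 10 nM purified firefly luciferase using Km concentrations of substrates (10 uM D-luciferin, 10 uM ATP) in Tris acetate pH 7.5 buffer; luminescence output.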
Large screens that a line does not name were inactive. A selection: hits, their analogues and other compounds. The true share with any hit is near 7.3%. Calls come from the whole dose curve; as a rule, active = well fitted curve in the direction sought with a large enough effect; inconclusive = small, poorly fitted or top-dose-only effect, or another doubt; inactive = no such curve, though single readings can be large; an effect the other way counts as inactive or inconclusive.

COc1ccc(CNc2ncnc3c2cnn3-c2ccc(Cl)cc2)cc1	none (no result: SMN2 splice enh, Rab9 promoter act, NPC1 prom act, ELG1 genotoxic, Luc counter)
Cc1ccc2nc(-c3ccccc3)cc(C(=O)NCCCn3ccnc3)c2c1	FLuc counter 21.3µM (no result: SMN2 splice enh)
O=C(NC(=S)Nc1cccnc1)c1ccccc1	ELG1 genotoxic inconclusive, FLuc counter inconclusive (no result: SMN2 splice enh, Luc counter)
Cc1ccc(O)c(NC2=C(Cl)C(=O)N(Cc3ccccc3)C2=O)c1	FLuc counter 21µM
C=CCSC1=C(C#N)C(c2ccccc2OCC)CC(=O)N1 (centres undefined)	none
O=C(NNC(=S)NC(=O)c1ccccc1)c1ccc(O)cc1	none (no result: SMN2 splice enh, Luc counter)
Cc1ccc(NC(=O)N2CCC(c3ccccc3)C2)cc1C (centres undefined)	SMN2 splice enh 12.6µM, Rab9 promoter act 0.794µM, NPC1 prom act 1.41µM, ELG1 genotoxic inconclusive, FLuc counter 4.78µM
CCN(CC)c1ccc(NC(=O)c2ccccc2F)cc1	SMN2 splice enh 11.2µM, Rab9 promoter act 0.562µM, NPC1 prom act inconclusive, ELG1 genotoxic inconclusive, FLuc counter 6.01µM
Cc1cc(C(=O)N/N=C/c2ccccc2Br)no1	FLuc counter 21µM
CC1CCC2C(C1)c1sc(=O)[nH]c1SC2(C)C (centres undefined)	none
CC(C)CNC(=O)c1cc(-c2ccc(Cl)c(Cl)c2)on1	Rab9 promoter act 4.5µM, NPC1 prom act inconclusive
Cc1ccc(S(=O)(=O)c2c(C)nn(C(C)(C)C)c2OC(=O)c2ccc(Br)o2)cc1	none
Cc1ccc(C(=O)Nc2cc(Cl)ccc2OC(=O)c2ccc(C)cc2)cc1	SMN2 splice enh 14.1µM, Rab9 promoter act 3.98µM, NPC1 prom act inconclusive, FLuc counter 21.3µM
N#Cc1cccc(NC(=O)COC(=O)c2cc(S(=O)(=O)Nc3ccccc3Cl)ccc2O)c1	none (no result: SMN2 splice enh, Rab9 promoter act, NPC1 prom act, Luc counter, FLuc counter)
Cc1cc(C(=O)COC(=O)c2ccncc2)c(C)n1Cc1ccco1	Rab9 promoter act inconclusive, FLuc counter 0.85µM
O=C(N/N=C/c1ccoc1)c1ccccc1O	ELG1 genotoxic inconclusive, FLuc counter 11µM (no result: SMN2 splice enh, Luc counter)
Cc1ccn2c(NC3CCCCC3)c(-c3cccc(SC4CCCCC4)c3)nc2c1	none (no result: SMN2 splice enh, Rab9 promoter act, NPC1 prom act, Luc counter, FLuc counter)
O=C(Cn1ncc2c3ccccc3n(Cc3ccccc3)c2c1=O)NC1CCCC1	none (no result: SMN2 splice enh, Luc counter)
Cc1cc(O)c(C=Nc2cccc(Cl)c2)c(=O)o1	none
CC1=C(C#N)C(=O)NC(=O)/C1=C\c1ccc(-c2ccc(C)cc2[N+](=O)[O-])o1	FLuc counter 26.9µM
COc1ccccc1C1C(C(N)=O)=C(C)Nc2nc(-c3ccccc3Cl)nn21 (centres undefined)	none
CN(CC1CCCO1)S(=O)(=O)c1ccc(C(=O)Nc2ccc3c(c2)OCO3)cc1 (centres undefined)	none
CCCCC(=O)c1c(O)c2ccccc2oc1=O	FLuc counter inconclusive
O=C(O)c1ccc(NC(=O)c2cn(-c3ccccc3)nc2-c2ccc(Br)cc2)cc1	FLuc counter 3.8µM
Cc1cc2c(cc1C)N(CC(=O)N1CCCC1)C(=O)CC(c1ccccc1)=N2	ELG1 genotoxic inconclusive, FLuc counter 13.5µM
Cc1ccc(C2CCN(C(=O)Nc3ccccc3)C2)cc1 (centres undefined)	SMN2 splice enh inconclusive, Rab9 promoter act 3.98µM, NPC1 prom act 4.47µM, ELG1 genotoxic inconclusive, FLuc counter 12µM
CCCn1c(SCC(=O)c2ccc3c(c2)OCCO3)nnc1-c1ccco1	FLuc counter inconclusive
O=C(Cn1cc(SCc2ccc(C(F)(F)F)cc2)c2ccccc21)N1CCCCC1	none (no result: SMN2 splice enh, Rab9 promoter act, NPC1 prom act, ELG1 genotoxic, Luc counter)
Nc1c(C(=O)c2ccccc2)oc2ccc(Br)cc12	SMN2 splice enh 15.8µM, Rab9 promoter act 3.55µM, NPC1 prom act 3.16µM, ELG1 genotoxic 4.61µM, FLuc counter 3.01µM
O=[N+]([O-])c1nn(-c2ccc3c(c2)OCCO3)n(O)c1=NCCC1=CCCCC1	SMN2 splice enh inconclusive, Rab9 promoter act 3.5µM, NPC1 prom act inconclusive, ELG1 genotoxic inconclusive, FLuc counter inconclusive
CN=c1c([N+](=O)[O-])nn(-c2ccc3c(c2)OCCO3)n1O	Rab9 promoter act inconclusive, ELG1 genotoxic inconclusive
Cc1ccc(N2C(=O)CC3(CCCC3)CC2=O)cc1	FLuc counter 10.7µM (no result: SMN2 splice enh, Luc counter)
CCCC(=O)C1=C(O)C(C(=O)OC)C(C)(C)CC1=Nc1ccc(N)cc1 (centres undefined)	none
Cc1ccc(COc2ccc(/C=N/O)cc2)cc1	SMN2 splice enh 10µM, Rab9 promoter act 1.3µM, NPC1 prom act inconclusive, ELG1 genotoxic inconclusive, FLuc counter 5.4µM
CC1=NN(c2ccccc2)C(=O)/C1=C\c1c(C)[nH]n(-c2ccccc2)c1=O	FLuc counter inconclusive
COc1ccc(NC(=O)c2cn(-c3ccccc3)nc2-c2ccncc2)cc1	FLuc counter inconclusive
Nc1ccc2nc3c(=O)n(C4CCCCC4)c(=O)[nH]c3nc2c1	Rab9 promoter act inconclusive, NPC1 prom act inconclusive, ELG1 genotoxic inconclusive, FLuc counter 12µM (no result: SMN2 splice enh, Luc counter)
COC(=O)c1c(NC(=O)c2nn(C)cc2Cl)sc2c1CCCC2	FLuc counter inconclusive
FC(F)(F)c1cccc(OCCOCCn2cncn2)c1	none
COc1ccc(-n2cc(CN3CCC(OC)CC3)c(-c3cccc(F)c3)n2)cc1	FLuc counter inconclusive (no result: SMN2 splice enh)
Cc1ccc(NC(=O)c2sc3nc(C)cc(C)c3c2N)cc1	Rab9 promoter act 0.56µM, NPC1 prom act 0.56µM, ELG1 genotoxic inconclusive, FLuc counter 1.2µM (no result: SMN2 splice enh, Luc counter)
COc1ccc2c(c1)CCC1C2=NN(/C(C)=C\C(C)=O)C1c1ccc(F)cc1 (centres undefined)	Rab9 promoter act inconclusive, NPC1 prom act inconclusive, ELG1 genotoxic inconclusive, FLuc counter 13µM
